For the test, the target named is SHP2 N-SH2 domain T42A. As to the kind of experiment: log2 enrichment relative to wild-type ITIM peptide; higher = stronger binding.
Regarding VFCVDYGELDF [PD-1 ITIM pTyr223 peptide variant S220C], the log2 enrichment is -0.382. With VFSVDYGGLDF [PD-1 ITIM pTyr223 peptide variant E225G], the log2 enrichment was -1.11.

For VFSVDYGELGF [PD-1 ITIM pTyr223 peptide variant D227G], the log2 enrichment was -1.31. With VFSVDYGALDF [PD-1 ITIM pTyr223 peptide variant E225A] the figure was -0.501. With VTSVDYGELDF [PD-1 ITIM pTyr223 peptide variant F219T] the figure was 0.41; with VFSVDYGELTF [PD-1 ITIM pTyr223 peptide variant D227T], -0.714. For the molecule VFSVDYGELDS [PD-1 ITIM pTyr223 peptide variant F228S], the log2 enrichment was -1.4. With VFSTDYGELDF [PD-1 ITIM pTyr223 peptide variant V221T], the log2 enrichment was -0.962. For VFSVDYSELDF [PD-1 ITIM pTyr223 peptide variant G224S], the log2 enrichment was found to be 0.528.

The molecule SFSVDYGELDF [PD-1 ITIM pTyr223 peptide variant V218S] had a log2 enrichment of 0.0685. With VFTVDYGELDF [PD-1 ITIM pTyr223 peptide variant S220T] the figure was 0.338. Under VFSADYGELDF [PD-1 ITIM pTyr223 peptide variant V221A] stands -1.17; under VFSVDYAELDF [PD-1 ITIM pTyr223 peptide variant G224A], 1. With AFSVDYGELDF [PD-1 ITIM pTyr223 peptide variant V218A] the figure was 0.0307. In the case of VFSVDYTELDF [PD-1 ITIM pTyr223 peptide variant G224T], the log2 enrichment came to 0.883. VFSVDYGETDF [PD-1 ITIM pTyr223 peptide variant L226T] had a log2 enrichment of -1.57. In the case of TFSVDYGELDF [PD-1 ITIM pTyr223 peptide variant V218T], the log2 enrichment is -0.0485. Under VFGVDYGELDF [PD-1 ITIM pTyr223 peptide variant S220G] stands -0.124; under VFSVDYGESDF [PD-1 ITIM pTyr223 peptide variant L226S], -1.51. In the case of VFSCDYGELDF [PD-1 ITIM pTyr223 peptide variant V221C], the log2 enrichment was -0.523. Consider VFSVDYGELDG [PD-1 ITIM pTyr223 peptide variant F228G], for which the log2 enrichment is -1.54. The molecule VFSVAYGELDF [PD-1 ITIM pTyr223 peptide variant D222A] gave a log2 enrichment of 1.52.

Molecule VFSVTYGELDF [PD-1 ITIM pTyr223 peptide variant D222T] yielded a log2 enrichment of 0.636.

In turn, VFAVDYGELDF [PD-1 ITIM pTyr223 peptide variant S220A] returned a log2 enrichment of -0.133.

For VFSVDYGELDA [PD-1 ITIM pTyr223 peptide variant F228A], the log2 enrichment was -1.56. Consider VFSVDYGEADF [PD-1 ITIM pTyr223 peptide variant L226A], for which the log2 enrichment is -1.51.

The molecule VGSVDYGELDF [PD-1 ITIM pTyr223 peptide variant F219G] returned a log2 enrichment of 0.639. Under GFSVDYGELDF [PD-1 ITIM pTyr223 peptide variant V218G] stands 0.152; under VFSVDYGSLDF [PD-1 ITIM pTyr223 peptide variant E225S], -0.714; under VCSVDYGELDF [PD-1 ITIM pTyr223 peptide variant F219C], -0.255.

The values above are taken from the supplement of paper PMC10369915.
